Here are results for 25 sequences from publication PMC12820563, “FoxP3 forms a head-to-head dimer in vivo and stabilizes its multimerization on adjacent microsatellites”.

In all, about 16,000 sequences were measured (“rpm ratio (pull-down/input)”: median about 0.94, highest 2% from about 1.7 on). For the sample, the highest values were picked, then their nearest neighbours and some sequences at random.

The target of this assay is T1, MBP-FoxP1dN (Mus musculus, UniProt P58462 326-579).
T1 sequence: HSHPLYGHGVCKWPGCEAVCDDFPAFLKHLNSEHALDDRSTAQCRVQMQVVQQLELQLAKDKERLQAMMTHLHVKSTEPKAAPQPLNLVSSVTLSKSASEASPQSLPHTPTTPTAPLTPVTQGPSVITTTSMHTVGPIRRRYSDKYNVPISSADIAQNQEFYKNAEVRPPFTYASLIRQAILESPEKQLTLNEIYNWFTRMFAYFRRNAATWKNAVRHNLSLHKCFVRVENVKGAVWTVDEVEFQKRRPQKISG
The assay can be described thus: PD-seq (MBP pull-down with sequencing); 20 mM Tris-HCl pH 7.5, 100 mM NaCl, 1.5 mM MgCl2, 0.4 uM protein, 0.1 uM dsDNA library, 30 min, room temperature, amylose pull-down; high values mean tight binding. To be noted: protein: recombinant; tags: His6-MBP; chain copies: 2; dsDNA, one strand shown. The essentials:
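A fragment of mouse FoxP3 or FoxP1 without its N-terminus, carrying a His6-MBP tag and produced in E. coli, was combined at 0.4 µM with a 0.1 µM degenerate double-stranded DNA library filled in with Klenow. The mixture sat for 30 min at room temperature in Tris pH 7.5 buffer containing NaCl and MgCl2. Protein–DNA complexes were captured on amylose resin, washed three times, and the DNA was freed with proteinase K, barcoded by PCR and sequenced on Illumina. Binding is expressed as reads-per-million enrichment of pull-down over input, with replicates pooled.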
As to “GATGATTGTTCTCCCAGCTGATGAATTTACTGTTTCGAGTAAACAAATTTTCCTAATCTTTCTGTTCAAGCGCCATCTAC”, the binding signal is 1.35 RPM ratio (pull-down/input). As for “GATGATTGTTCTCCCAGCTGATGAATTCTTTACGTCGAGTAAACAAATTTTCCTAATCTTTCTGTTCAAGCGCCATCTAC”, the binding signal is 0.992 RPM ratio (pull-down/input). Then “GATGATTGTTCTCCCAGCTGATGAATTGGCTTTCTCGAGTAAACAAATTTTCCTAATCTTTCTGTTCAAGCGCCATCTAC”, with 0.862 RPM ratio (pull-down/input). The same measure for “GATGATTGTTCTCCCAGCTGATGAATTTTCTTTATCGAGTAAACAAATTTTCCTAATCTTTCTGTTCAAGCGCCATCTAC”: 1.2 RPM ratio (pull-down/input); for “GATGATTGTTCTCCCAGCTGATGAATTATGATGTTCGAGTAAACAAATTTTCCTAATCTTTCTGTTCAAGCGCCATCTAC”: 1.22 RPM ratio (pull-down/input).

As for “GATGATTGTTCTCCCAGCTGATGAATTACCCATATCGAGTAAACAAATTTTCCTAATCTTTCTGTTCAAGCGCCATCTAC”, the binding signal is 1.07 RPM ratio (pull-down/input). For “GATGATTGTTCTCCCAGCTGATGAATTCTTGTGTTCGAGTAAACAAATTTTCCTAATCTTTCTGTTCAAGCGCCATCTAC”, the binding signal is 1.6 RPM ratio (pull-down/input).

For the sequence “GATGATTGTTCTCCCAGCTGATGAATTGTTTTTATCGAGTAAACAAATTTTCCTAATCTTTCTGTTCAAGCGCCATCTAC”, the binding signal was 2.19 RPM ratio (pull-down/input).

As to “GATGATTGTTCTCCCAGCTGATGAATTGCAGCTATCGAGTAAACAAATTTTCCTAATCTTTCTGTTCAAGCGCCATCTAC”, the binding signal is 1.15 RPM ratio (pull-down/input). In the case of “GATGATTGTTCTCCCAGCTGATGAATTGTTGATTTCGAGTAAACAAATTTTCCTAATCTTTCTGTTCAAGCGCCATCTAC”, the binding signal was 2.42 RPM ratio (pull-down/input). Take “GATGATTGTTCTCCCAGCTGATGAATTTTTTATTTCGAGTAAACAAATTTTCCTAATCTTTCTGTTCAAGCGCCATCTAC”: the binding signal was 1.04 RPM ratio (pull-down/input).

Take “GATGATTGTTCTCCCAGCTGATGAATTGACAACATCGAGTAAACAAATTTTCCTAATCTTTCTGTTCAAGCGCCATCTAC”: the binding signal was 2.29 RPM ratio (pull-down/input). For “GATGATTGTTCTCCCAGCTGATGAATTGTATCTTTCGAGTAAACAAATTTTCCTAATCTTTCTGTTCAAGCGCCATCTAC”, the binding signal is 1.31 RPM ratio (pull-down/input). In the case of “GATGATTGTTCTCCCAGCTGATGAATTATTATCATCGAGTAAACAAATTTTCCTAATCTTTCTGTTCAAGCGCCATCTAC”, the binding signal is 1.38 RPM ratio (pull-down/input). “GATGATTGTTCTCCCAGCTGATGAATTCAAGCTCTCGAGTAAACAAATTTTCCTAATCTTTCTGTTCAAGCGCCATCTAC”: the binding signal is 0.854 RPM ratio (pull-down/input).

“GATGATTGTTCTCCCAGCTGATGAATTGATTTATTCGAGTAAACAAATTTTCCTAATCTTTCTGTTCAAGCGCCATCTAC”: the binding signal is 1.27 RPM ratio (pull-down/input). The same measure for “GATGATTGTTCTCCCAGCTGATGAATTTGCTTCTTCGAGTAAACAAATTTTCCTAATCTTTCTGTTCAAGCGCCATCTAC”: 1.02 RPM ratio (pull-down/input). Then “GATGATTGTTCTCCCAGCTGATGAATTGTCATCATCGAGTAAACAAATTTTCCTAATCTTTCTGTTCAAGCGCCATCTAC”, with 1.34 RPM ratio (pull-down/input); and “GATGATTGTTCTCCCAGCTGATGAATTATCGGTATCGAGTAAACAAATTTTCCTAATCTTTCTGTTCAAGCGCCATCTAC”, with 1.02 RPM ratio (pull-down/input).

For the sequence “GATGATTGTTCTCCCAGCTGATGAATTATGGCGATCGAGTAAACAAATTTTCCTAATCTTTCTGTTCAAGCGCCATCTAC”, the binding signal was 0.99 RPM ratio (pull-down/input). For the sequence “GATGATTGTTCTCCCAGCTGATGAATTACTAACATCGAGTAAACAAATTTTCCTAATCTTTCTGTTCAAGCGCCATCTAC”, the binding signal was 1.77 RPM ratio (pull-down/input). Regarding “GATGATTGTTCTCCCAGCTGATGAATTGCTCGACTCGAGTAAACAAATTTTCCTAATCTTTCTGTTCAAGCGCCATCTAC”, the binding signal is 0.946 RPM ratio (pull-down/input).

With “GATGATTGTTCTCCCAGCTGATGAATTACACACATCGAGTAAACAAATTTTCCTAATCTTTCTGTTCAAGCGCCATCTAC”, the binding signal was 1.48 RPM ratio (pull-down/input). In the case of “GATGATTGTTCTCCCAGCTGATGAATTACAATTATCGAGTAAACAAATTTTCCTAATCTTTCTGTTCAAGCGCCATCTAC”, the binding signal was 1.51 RPM ratio (pull-down/input). Then “GATGATTGTTCTCCCAGCTGATGAATTGTTTATCTCGAGTAAACAAATTTTCCTAATCTTTCTGTTCAAGCGCCATCTAC”, with 2.68 RPM ratio (pull-down/input).
